# Screening data (PubChem)
# Shown are actives, neighbours in structure and some others; about 19% of the full set was active somewhere.
# IL1B secr inh – inflammasome signaling inhibition, IL-1 beta readout; THP-1 LPS/ATP IL-1B secretion, AlphaLISA, 16 h; stronger effect = lower value; activity change, % at 57.5 µM; 360,000 compounds, 4.7% hits; AID 743279; in the data active means activity change below about -50%; inconclusive means mostly about -30% to -49%
#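 THP-1 cells pretreated 1 hr with compounds (up to 57.5 uM final), then stimulated with LPS (250 ng/mL final) plus ATP (1.25 mM final); secreted IL-1B measured by AlphaLISA after 16 hr, decreased signal indicating inhibition.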
# TDP1 cell noCPT – qHTS for Inhibitors of human tyrosyl-DNA phosphodiesterase 1 (TDP1): qHTS in cells in absence of CPT. DT40 Tdp1-/- hTDP1 cells, no CPT, ATP luminescence, 48 h. Potency, µM (series often up to 46.2 µM), hits mostly inhibitors. 420,000 compounds, 15% hits. AID 686978, 2013; further: nearly all actives have a fitted effect of over 55% in size
#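 Camptothecin absent (DMSO only). Human TDP1-complemented DT40 knockout cells, 400 cells/well, 37 °C for minimum 48 hr; ATP measured via CellTiter-Glo, 30 min dark incubation, luminescence.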
# ELG1 repair inh – inhibitors of ELG1-dependent DNA repair in HEK293T cells | 330,000 compounds, 2.3% hits | HEK293T ELG1-luciferase reporter, luminescence, 16 h; DNA damage induced by 5-fluorouridine | Potency, µM (titrated, usually from 46.1 µM), hits mostly inhibitors; further: nearly all actives have a fitted effect of over 55% in size
#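 5-Fluorouridine DNA damage + compound/DMSO, 2,000 cells/well, 16 h, 37 °C/5% CO2. ONE-Glo, 30 min RT, luminescence. Readout = decrease in reporter signal.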
# DT40 TDP1 CPT – growth inhibition of DT40 Tdp1-/-;hTDP1 cells with camptothecin (screen for TDP1 inhibitors). 420,000 compounds, 12% hits. chicken DT40 Tdp1-/-;hTDP1 cells + 20 nM CPT, ATP luminescence, 48 h. Potency, µM (doses to about 46.2 µM), hits mostly inhibitors; further: nearly all actives have a fitted effect of over 55% in size
#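 Cell growth measured by CellTiter-Glo luminescence after a minimum 48 h, 37 C compound exposure with 20 nM CPT in Tdp1-knockout DT40 cells stably expressing hTDP1, seeded 400/well; qHTS titration format.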
# HT1080-NT tox – kills 2HG-producing HT-1080-NT fibrosarcoma cells; HT-1080-NT fibrosarcoma viability, CellTiter-Glo ATP luminescence, 48 h; Potency, µM (series often up to 46.1 µM), hits mostly cytotoxic; 360,000 compounds, 1.6% hits; AID 686970;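 further: NT is the 2HG producing partner of a matched IDH1 knockdown line; nearly all actives have a fitted effect of over 55% in size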
#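 Compounds were tested in concentration-response format on HT-1080-NT cells for 48 hours at 37 degrees C. Cell viability came from CellTiter-Glo luminescence; curves were classified by r2, response magnitude and activity.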
# HT1080 IDH1KD tx – toxicity to HT-1080 IDH1 knockdown cells (counter line); HT-1080 IDH1 knockdown viability, ATP luminescence, 48 h; Potency, µM (doses to about 46.1 µM), actives largely listed as cytotoxic; 360,000 compounds, 2% hits; AID 686971
#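 Knockdown cells (IDH1KD HT-1080) received compounds 2 h after plating at 750 cells/well and were kept 48 h at 37 °C in 5% FBS RPMI. A CellTiter-Glo luminescence read gave % activity for curve fitting.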
# A number is an active result; . = inactive; ? = inconclusive; / = not tested or not shown; ! = a repeat was not active; [ ] = remark or other dose. Unless noted, the call rests on the fitted dose curve; in most records, active means well fitted curve in the direction sought with a large enough effect; inconclusive means small, poorly fitted or top-dose-only effect, or another doubt; inactive means no such curve, though single readings can be large; an effect the other way counts as inactive or inconclusive.
SMILES,IL1B secr inh,TDP1 cell noCPT,ELG1 repair inh,DT40 TDP1 CPT,HT1080-NT tox,HT1080 IDH1KD tx
COc1ccc(NC(=O)CN2CCCCC2)c([N+](=O)[O-])c1,?,13µM,?,13µM,.,.
O=C(C[C@H]1C/C=C\C[C@H](NC(=O)OCC2c3ccccc3-c3ccccc32)C(=O)OC[C@H](Cc2ccccc2)NC1=O)N[C@H](CO)Cc1ccccc1,.,5.2µM,.,5.2µM,?,?
COc1ccc(-c2coc3cc(OC)cc(O)c3c2=O)cc1,.,.,?,.,.,?
CCOC(=O)C1(CCOc2ccccc2)CCN(Cc2ccc3nonc3c2)CC1,.,20.6µM,.,?,.,.
Cc1nn(CC(=O)NCCc2ccccc2)c(=O)c2nn(-c3ccccc3)c(C)c12,/,.,/,.,/,/
O=C(CCC(=O)N1CCN(c2ccc(C(F)(F)F)cn2)CC1)c1cccs1,.,?,.,?,.,.
Cc1c(C(=O)CN2CCN(c3ccccc3)CC2)c2ccccc2n1C,.,?,.,?,.,.
Cc1ccc(NC(=O)C(=O)NCC(c2cccnc2)N2CCN(Cc3ccccc3)CC2)cc1Cl (stereo unspecified),/,7.31µM,/,10.3µM,/,/
CC(C)C[C@@H]1NC(=O)[C@H](Cc2ccccc2)N(C)C(=O)[C@H](C)NC(=O)c2ccccc2NC(=O)[C@H](Cc2ccc(O)cc2)N(C)C1=O,.,15µM,6.5µM,16µM,.,.
O=C1NC[C@H](c2ccccc2)OC(=O)[C@H](Cc2ccc(F)cc2)C/C=C\C[C@@H]1CC(=O)N(CCO)Cc1ccccc1,.,16.4µM,?,20.6µM,.,.
CCOc1cc(OCC)cc(C(=O)N2CCC[C@H]2C(=O)N2CCC[C@H]2C(=O)NCc2cccc(OC)c2)c1,.,?,/,.,.,.
CSc1cc(-c2ccc(Cl)cc2)c(C(=O)NC(C)C)s1,.,11.6µM,?,9.2µM,.,.
COc1cccc(N2CCN(Cc3nnc(-c4ccc5c(c4)OCO5)o3)CC2)c1,/,.,/,.,/,/
CCCN1C(=O)C(Cc2nc3ccccc3c(=O)n2C)c2ccccc21 (stereo unspecified),.,?,?,?,.,.
CN(C)c1ccc(/C=C2\SC(=S)N(Nc3ncc(C(F)(F)F)cc3Cl)C2=O)cc1,.,8.2µM,.,8.2µM,?,?
CCN1CCN(CC(=O)Nc2sc3c(c2C#N)CCC(C)C3)CC1 (stereo unspecified),.,18µM,.,?,18µM,?
COc1ccc2c3c(cccc13)C(=O)N(O)C2=O,.,2.1µM,.,2.3µM,?,21µM
O=C(c1ccco1)N1CCN(Cc2csc(-c3ccccc3Cl)n2)CC1,.,21µM,?,?,.,.
Cn1c(SCc2ccccc2)nccc1=O,.,.,/,.,.,.
O=C(Cc1ccc(S(=O)(=O)N2CCCCC2)cc1)NCc1ccc(Cl)cc1,.,.,.,29µM,.[9.24 µM],.
Cc1ccc(-n2nc3c(=O)n(C(C)C(=O)NCCCc4ccccc4)nc(C)c3c2C)cc1 (stereo unspecified),.,9.2µM,?,16µM,.,.
Nc1cc(-c2ccncc2)c[nH]c1=O,.,16µM!,?,?,.,.
CCOC(=O)C(=O)N1CCC(C(=O)OCC)CC1,/,.,.,.,.,.
C=C1NN(Cc2ccc(OC)cc2)C(=O)N1c1ccccc1,/,.,/,.,/,/
CCOc1ccc(C2C=C(c3ccccc3)Nc3nnnn32)cc1 (stereo unspecified),.,?,?,.,.,.
SMILES,IL1B secr inh,TDP1 cell noCPT,ELG1 repair inh,DT40 TDP1 CPT,HT1080-NT tox,HT1080 IDH1KD tx
CC(=O)c1cccc(Nc2nc(-c3cccnc3)cs2)c1,-88,?,?,?,.,?
CNC(=O)c1sc(-c2ccccc2)nc1C,.,.,?,.,.,.
Cc1ccc(-n2cc(CNC(C)c3cnn(C)c3C)c(-c3ccc(F)cc3)n2)cc1 (stereo unspecified),?,2.9µM,.,5.2µM,.,.
COc1ccc(F)cc1CN1CCN(CC(=O)Nc2ccccc2C(=O)NC2CC2)CC1,.,?,10µM,?,.,.
CCC(C(=O)NCc1ccccc1Cl)n1nc(C)c2sc3ccccc3c2c1=O (stereo unspecified),/,?,/,18.4µM,/,/
C=CCNC(=S)N/N=C/c1ccc(N(CC)Cc2ccccc2)cc1,.,18µM,?,21µM,.,?
COc1cc(OC)c(NC(=O)c2sc3nc4n(c(=O)c3c2C)CCCC4)cc1Cl,/,.,/,.,/,/
COc1ccc(-c2csc(Nc3ccccc3)n2)cc1,-56,?,?,?,?,?
COc1ccc(CCNC(=O)c2cccc(-n3c(C)nc4cccnc43)c2)cc1OC,/,?,/,.,/,/
CCN(CC)C(=O)c1ccc(N)cc1,.,.,.,.,.,.
O=C(COc1ccc2ccccc2c1)NCC1CCCO1 (stereo unspecified),.,.,?,.,.,.
COc1ccc(Cc2nn3c(-c4ccccc4Br)nnc3s2)cc1,-85,?,?,?,.,.[9.24 µM]
COc1ccc(-c2ccc3c(c2)S(=O)(=O)c2cccc(C(=O)NCCOc4ccccc4Cl)c2C3=O)cc1OC,.,23µM,.,23µM,.,.
COc1cc(NC(=O)c2ccc(N3CC4CC(C3)c3cccc(=O)n3C4)c(NC(=O)c3ccncc3)c2)cc(OC)c1OC (stereo unspecified),?,.,.,.,.,.
O=c1c2ccccc2nc(-c2ccc(Cl)cc2)n1CCCOc1ccccc1F,/,.,/,.,/,/
COc1ccc(CNC(=O)C2(C)Cc3c(-c4cccc(NC(C)=O)c4)ccnc3O2)cc1OC (stereo unspecified),.,18µM,/,?,.,?
CCCCNC(=O)c1nn(C)c2c1CSc1ccccc1-2,/,?,/,16.4µM,/,/
c1ccc(COc2ncnc3c2ncn3CCCNCc2cccs2)cc1,.,?,/,.,.,.
O=C(CN1C(=O)NC2(CCCCCCC2)C1=O)Nc1ccc(Cl)cc1,.,15µM,.,13µM,?,?
CN(N=Cc1ccccc1)C(=S)Nc1ccccc1,.,12µM,/,.,.,.
